Screening results from PubChem.
VDR inhibitor – blocks the human vitamin D receptor. P11473. VDR-SRC2-3 peptide fluorescence polarization, 2 h. Potency, µM, most hits filed as inhibitors. actives 0.93% (n = 400,000). AID 504847
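Measured by FP: displacement of SRC2-3 coactivator peptide from VDR by library compounds, following a two-hour ambient incubation.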
PLK1 PBD inh – PLK1 (human) polo-box domain binding inhibition; AID 720504; actives 2.8% (n = 360,000); Plk1 PBD binding of FITC phosphopeptide, fluorescence polarization; P53350; Potency, µM, hits mostly inhibitors; also: series mostly up to about 57 µM; nearly all actives have a fitted effect of over 65% in size
GLS inh – glutaminase GLS (human) inhibition. O94925. GLS enzymatic activity, qHTS titration. Potency, µM (series often up to 45.5 µM), most hits filed as inhibitors. actives 0.21% (n = 410,000)
Target sequence (O94925 whole entry, looked up): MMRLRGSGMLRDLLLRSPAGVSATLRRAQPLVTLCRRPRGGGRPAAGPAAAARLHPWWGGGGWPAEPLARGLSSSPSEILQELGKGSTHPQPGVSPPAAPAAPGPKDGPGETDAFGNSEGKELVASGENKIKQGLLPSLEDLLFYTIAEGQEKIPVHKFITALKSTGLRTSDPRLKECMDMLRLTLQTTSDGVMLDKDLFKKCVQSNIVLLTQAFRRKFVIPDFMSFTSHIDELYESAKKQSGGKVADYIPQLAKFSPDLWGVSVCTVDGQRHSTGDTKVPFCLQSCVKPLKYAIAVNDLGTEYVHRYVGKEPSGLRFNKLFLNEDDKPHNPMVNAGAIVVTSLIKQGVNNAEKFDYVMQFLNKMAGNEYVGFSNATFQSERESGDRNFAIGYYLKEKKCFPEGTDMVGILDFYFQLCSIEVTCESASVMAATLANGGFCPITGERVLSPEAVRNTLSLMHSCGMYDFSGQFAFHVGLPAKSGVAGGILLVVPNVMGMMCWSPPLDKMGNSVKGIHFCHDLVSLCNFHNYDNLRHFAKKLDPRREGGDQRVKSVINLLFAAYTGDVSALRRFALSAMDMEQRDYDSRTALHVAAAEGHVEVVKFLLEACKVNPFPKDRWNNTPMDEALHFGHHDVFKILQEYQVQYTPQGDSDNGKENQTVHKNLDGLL
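Coupled fluorescence readout: glutamate oxidase/HRP/Amplex Red detect glutamate formed by hKGA from L-glutamine (1 mM solution added). Buffer 45 mM KH2PO4 pH 8.2, 0.02% Tween-20; reads at t0 and 30 min RT.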
PI4K2A inh – blocks human PI4K2A kinase activity; actives 0.13% (n = 420,000); activity change, negative = inhibition, % at 76.9 µM; purified PI4K2A, ADP-Glo luminescence, 1 h; stronger effect = lower value; in the data active = activity change below about -50%; inconclusive = mostly about -30% to -49%
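Compounds are screened against recombinant PI4K2A using PI as substrate and ATP, the latter dispensed at 300 microM. Reactions run one hour at ambient temperature before ADP-Glo detection; full inhibition defined by wells lacking enzyme.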
KAT2A inh – GCN5L2 (KAT2A) acetyltransferase inhibition; GCN5L2 HAT assay, ThioGlo1 CoA-SH fluorescence; Potency, µM (titrated, usually from 58.9 µM), most hits filed as inhibitors; actives 0.21% (n = 390,000)
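Free CoA generated was detected with ThioGlo1 (50uM) fluorescence at Ex340nm/Em540nm, read immediately and after 20 min at room temperature. Enzyme, 20 nM in HEPES pH 7.5 buffer, saw compounds 15 min before adding 75uM H3(1-25) peptide and 70uM acetyl-CoA.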
A number is an active result; [ ] = dose if it differs, or a comment. Rows were chosen to be rich in hits. Some 3.1% of all compounds tested hit in one or more screens of this group. Unless noted, calls follow the shape of the dose curve; as a rule, active = well fitted curve in the direction sought with a large enough effect; inconclusive = small, poorly fitted or top-dose-only effect, or another doubt; inactive = no such curve, though single readings can be large; an effect the other way counts as inactive or inconclusive.

What do the screens show for `O=C(Cn1sc2ccccc2c1=O)NC12CC3CC(CC(C3)C1)C2`?
VDR inhibitor: inconclusive; PLK1 PBD inh: 2.99µM; GLS inh: inconclusive; PI4K2A inh: inactive; KAT2A inh: 14.1µM

What do the screens show for `Cc1ccc(N(CC(=O)NC2CCCCC2)C(=O)c2ccc(C)s2)cc1`?
VDR inhibitor: inactive; PLK1 PBD inh: inactive; GLS inh: inactive; PI4K2A inh: inactive; KAT2A inh: 4µM

Results for O=c1cccccc1NCc1ccccc1 ?
VDR inhibitor: inactive; PLK1 PBD inh: inactive; PI4K2A inh: inactive; KAT2A inh: inactive

Results for CCc1ccc(CN(C)C(=O)c2cc(COc3c(F)cccc3F)on2)cc1 ?
VDR inhibitor: inactive; PLK1 PBD inh: 18.9µM; GLS inh: inactive; PI4K2A inh: inactive; KAT2A inh: inactive

What do the screens show for `O=C(CCNc1cccc(F)c1)c1cccc([N+](=O)[O-])c1`?
VDR inhibitor: 89µM; PLK1 PBD inh: inconclusive; GLS inh: inactive; PI4K2A inh: inactive; KAT2A inh: inactive

Results for N#C/C(=C\c1cccnc1)C(=O)Nc1ccccc1 ?
VDR inhibitor: inconclusive; PLK1 PBD inh: inactive; GLS inh: inactive; PI4K2A inh: inactive; KAT2A inh: inactive

What do the screens show for `N#Cc1cc2c(nc1SCc1ccccc1)CCCCC2`?
VDR inhibitor: inactive; PLK1 PBD inh: 3.8µM; GLS inh: inactive; PI4K2A inh: inactive; KAT2A inh: inactive

How did Cc1nn(-c2ccccc2)c2sc(C(=O)N3CCN(Cc4ccc(F)cc4)CC3)cc12 do in these assays?
PI4K2A inh: inactive

What do the screens show for `CC(=O)OC[C@H]1O[C@@H](n2ccc(=O)[nH]c2=S)C(OC(C)=O)C1OC(C)=O` (some centres undefined)?
VDR inhibitor: inactive; PLK1 PBD inh: inactive; GLS inh: inactive; PI4K2A inh: inactive; KAT2A inh: inactive

How did COc1ccc(N2C(=S)N(C(=O)c3ccccc3)C(=Nc3ccccc3)C2=Nc2ccccc2)cc1 do in these assays?
VDR inhibitor: inconclusive; PLK1 PBD inh: 21µM; GLS inh: inactive; PI4K2A inh: inactive

Results for CCC(=O)OCC(=O)Nc1ccc(OC)cc1[N+](=O)[O-] ?
VDR inhibitor: inactive; PLK1 PBD inh: inactive; GLS inh: inactive; PI4K2A inh: inactive; KAT2A inh: inactive

Results for COC1[C@@H](OC)C[C@H](C)[C@@H](OC)C2=CC(=O)C=C(NC(=O)/C(C)=C/C=C\[C@H](OC)[C@@H](OC(N)=O)/C(C)=C/[C@@H]1C)C2=O (some centres undefined) ?
VDR inhibitor: 79µM; KAT2A inh: inactive

What do the screens show for `CCCN1CNc2c(c(=O)[nH]c(=S)n2CCc2ccc(Cl)cc2Cl)C1`?
VDR inhibitor: inactive

Results for CC(=O)N1CCC(=NNS(=O)(=O)c2ccc(C)c([N+](=O)[O-])c2)CC1 ?
VDR inhibitor: inactive; PLK1 PBD inh: inactive; GLS inh: inactive; PI4K2A inh: inactive; KAT2A inh: inactive[0.501 µM]

How did Cc1c(Cl)cccc1-c1ccc(C(=O)N2CCN(c3ccc([N+](=O)[O-])cc3)CC2)o1 do in these assays?
VDR inhibitor: inactive; PLK1 PBD inh: inactive; GLS inh: inactive; PI4K2A inh: inactive; KAT2A inh: inactive

Results for O=C(NCCc1cn[nH]c1)C1CCC(=O)N(CCc2cccc(F)c2)C1 (centres undefined) ?
VDR inhibitor: inconclusive; PLK1 PBD inh: 3.4µM; GLS inh: inconclusive; PI4K2A inh: inactive; KAT2A inh: inactive

How did CC1Cc2ccccc2N1c1ncnc2c1nnn2Cc1ccccc1 (centres undefined) do in these assays?
VDR inhibitor: inactive; PLK1 PBD inh: inactive; GLS inh: inactive; PI4K2A inh: inactive; KAT2A inh: 22µM

Results for CC1(C)CC(=O)C2=C(C1)OC1=C(C(=O)CC(C)(C)C1)C2c1ccc(O)c([N+](=O)[O-])c1 ?
VDR inhibitor: inactive; PLK1 PBD inh: inactive; GLS inh: inactive; PI4K2A inh: inactive; KAT2A inh: inactive

How did CC(C)(C)C(=O)OC12CCCN(C1)/C(=C/c1ccc(C#N)cc1)C2 (centres undefined) do in these assays?
PI4K2A inh: inactive

Results for O=C(NNC(=S)Nc1ccccc1)c1ccncc1 ?
VDR inhibitor: inactive; PLK1 PBD inh: inactive; GLS inh: inactive; PI4K2A inh: inactive; KAT2A inh: inactive

Results for Cc1ccc(-n2c(N)c(C(=O)NCc3cccnc3)sc2=S)cc1 ?
VDR inhibitor: inactive; PLK1 PBD inh: 28µM; GLS inh: inactive; PI4K2A inh: inactive; KAT2A inh: inconclusive

Results for Cc1ccccc1NC(=O)CN1C(=O)COc2ccc(Cl)cc21 ?
VDR inhibitor: inactive; PLK1 PBD inh: 24µM; GLS inh: inactive; PI4K2A inh: inactive; KAT2A inh: inactive

What do the screens show for `COCCCNC(=O)C(C)N1c2cccc3cccc(c23)S1(=O)=O` (centres undefined)?
VDR inhibitor: 70.8µM; PLK1 PBD inh: 10.6µM; GLS inh: inconclusive; PI4K2A inh: inactive; KAT2A inh: inactive

Results for CCc1ccc(NCc2cc3cc(OC)c(OC)cc3n(CC(=O)Nc3cc(C)ccc3C)c2=O)cc1 ?
VDR inhibitor: inactive; GLS inh: 11µM; PI4K2A inh: inactive; KAT2A inh: inactive

What do the screens show for `COc1ccc(NS(=O)(=O)c2cc(NC(=O)c3cnccn3)ccc2N2CCCC2)cc1`?
VDR inhibitor: inconclusive; PLK1 PBD inh: 21µM; GLS inh: inactive; PI4K2A inh: inactive; KAT2A inh: inactive

Results for CC(=O)C1(C(=O)NCc2ccccc2)CC(c2ccccc2C(F)(F)F)=NO1 (centres undefined) ?
PI4K2A inh: inactive

How did CC(C)(C)NC(=O)CC1C[C@H](C(=O)N2CCCCC2)[C@@]2(C)c3[nH]c4ccccc4c3CCN2C1=O (some centres undefined) do in these assays?
VDR inhibitor: inactive; PLK1 PBD inh: inactive; GLS inh: inactive; PI4K2A inh: -59; KAT2A inh: inactive

What do the screens show for `Nn1c(SCC(=O)N2CCOCC2)nnc1-c1cc(-c2ccc(F)cc2)n[nH]1`?
PI4K2A inh: inactive

Results for COc1ccc(C(=O)C[n+]2ccc3c(c2)nc(Cc2ccccc2)n3C)cc1 ?
PI4K2A inh: inactive

Results for COc1ccc(S(=O)(=O)Nc2cc3c(cc2NCc2ccccc2)n(C)c(=O)n3C)cc1 ?
VDR inhibitor: inactive; GLS inh: inactive; PI4K2A inh: inactive; KAT2A inh: inactive

Results for Cc1ccc(S(=O)(=O)n2ccc3c2CCCC3=O)cc1 ?
VDR inhibitor: inconclusive; PLK1 PBD inh: 26.7µM; GLS inh: inactive; PI4K2A inh: inactive; KAT2A inh: inactive

What do the screens show for `O=C1CCNc2ccc(-c3ccccc3)cc21`?
VDR inhibitor: inactive; PLK1 PBD inh: 9.47µM; GLS inh: inactive; PI4K2A inh: inactive; KAT2A inh: inactive

Results for Cc1coc2c1C(=O)C(=O)c1c-2ccc2c(C)cccc12 ?
VDR inhibitor: inconclusive; PLK1 PBD inh: inconclusive; GLS inh: inactive; PI4K2A inh: inconclusive; KAT2A inh: inactive

What do the screens show for `COC(=O)C(Cc1ccccc1)NC(=O)c1cc(=O)[nH]c2ccccc12` (centres undefined)?
VDR inhibitor: inactive; PLK1 PBD inh: inactive; GLS inh: inactive; PI4K2A inh: inactive; KAT2A inh: inactive

What do the screens show for `CC(=O)OCC1=C[C@H]2[C@@H]3C(C)(C)[C@]3(OC(C)=O)C[C@@H](C)[C@]2(O)[C@@H]2C=C(C)C(=O)[C@@]2(O)C1`?
VDR inhibitor: inactive; KAT2A inh: inactive

Results for COc1cccc2sc(NN)nc12 ?
VDR inhibitor: inconclusive; PLK1 PBD inh: inactive; GLS inh: 14µM; PI4K2A inh: inactive; KAT2A inh: inactive
